Source: PubChem BioAssay AID602144 (Vanderbilt Specialized Chemistry Center, 2011)
Unmarked numbers belong to inactive results. The source made the active and inactive calls. No stated cut-off is given here; in the data, active means remaining activity below about 50%; inactive means the rest.

molecular target: Phospholipase D1 (Homo sapiens) (UniProt Q13393); test: cellular phospholipase D1 activity inhibition – Calu-1 cells, single concentration (AID 602144); conditions: cellular PLD1 activity, active compounds read low;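 further: tested at 200 nM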
Sequence (Q13393 whole entry, looked up): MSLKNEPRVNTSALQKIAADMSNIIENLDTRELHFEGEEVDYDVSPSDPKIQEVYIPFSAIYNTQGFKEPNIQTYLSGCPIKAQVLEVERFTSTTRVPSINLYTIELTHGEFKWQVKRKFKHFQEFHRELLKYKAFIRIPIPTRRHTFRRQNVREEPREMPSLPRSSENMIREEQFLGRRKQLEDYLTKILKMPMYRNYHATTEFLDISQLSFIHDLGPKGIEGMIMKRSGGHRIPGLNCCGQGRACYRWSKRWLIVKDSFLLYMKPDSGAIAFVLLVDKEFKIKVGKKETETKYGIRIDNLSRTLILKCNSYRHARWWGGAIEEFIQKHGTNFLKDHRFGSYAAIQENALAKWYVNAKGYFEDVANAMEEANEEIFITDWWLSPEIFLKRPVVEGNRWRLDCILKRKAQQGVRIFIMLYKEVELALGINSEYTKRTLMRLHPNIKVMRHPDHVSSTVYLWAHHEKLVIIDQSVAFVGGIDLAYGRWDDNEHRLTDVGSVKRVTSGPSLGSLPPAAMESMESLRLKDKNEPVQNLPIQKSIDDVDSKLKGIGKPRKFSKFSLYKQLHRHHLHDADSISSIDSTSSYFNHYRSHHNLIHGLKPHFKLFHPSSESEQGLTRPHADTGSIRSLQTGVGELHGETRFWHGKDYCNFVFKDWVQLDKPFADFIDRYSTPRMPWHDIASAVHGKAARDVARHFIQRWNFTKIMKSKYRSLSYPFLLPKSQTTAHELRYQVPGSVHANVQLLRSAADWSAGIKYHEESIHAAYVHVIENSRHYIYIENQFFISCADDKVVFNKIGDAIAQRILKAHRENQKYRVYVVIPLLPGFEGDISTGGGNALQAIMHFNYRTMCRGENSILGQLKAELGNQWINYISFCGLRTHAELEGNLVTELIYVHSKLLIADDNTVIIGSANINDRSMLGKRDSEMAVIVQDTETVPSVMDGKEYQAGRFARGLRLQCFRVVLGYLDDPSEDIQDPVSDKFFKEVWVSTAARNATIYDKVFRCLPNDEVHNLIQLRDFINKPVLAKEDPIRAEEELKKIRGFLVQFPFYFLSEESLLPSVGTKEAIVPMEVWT
Sequence (Q13393 whole entry, looked up): as above

| SMILES | remaining activity |
| --- | --- |
| C[C@@H](CN1CCC(n2c(=O)[nH]c3ccc(F)cc32)CC1)NC(=O)c1ccc(F)c(F)c1 | 13.7% (active) |
| CS(=O)(=O)N1CC2(CCN(CCNC(=O)c3cnc4ccccc4c3)CC2)c2ccccc21 | 99.4% |
| Cc1ccc(C(=O)NCCN2CCN(c3ncccn3)CC2)cc1 | 84.2% |
| O=C(CCN1CCC(n2c(=O)[nH]c3ccccc32)CC1)NCc1ccc(Cl)cc1 | 98.9% |
| O=C(N[C@@H](Cc1ccccc1)CN1CCC(n2c(=O)[nH]c3ccccc32)CC1)c1ccc(F)c(F)c1 | 90.2% |
| O=C(c1ccc(Cl)cc1)N1CCC2(CC1)C(=O)NCN2c1ccccc1 | 102% |
| O=C(NCCN1CCC(n2c(=O)[nH]c3ccccc32)CC1)c1cc([N+](=O)[O-])cc([N+](=O)[O-])c1 | 50% (active) |
| CCS(=O)(=O)NCCN1CCC(n2c(=O)[nH]c3ccccc32)CC1 | 121% |
| O=C(NCCN1CCN(c2ccncc2)CC1)c1cc2cc(F)ccc2[nH]1 | 162% |
| O=c1[nH]c2ccccc2n1C1CCN(CCNS(=O)(=O)c2ccccc2C(F)(F)F)CC1 | 94.8% |
| C[C@@H](CN1CCC2(C=Cc3ccccc32)CC1)NC(=O)c1cnc2ccccc2c1 | 137% |
| C[C@@H](CN1CCC2(CNCc3ccccc32)C1)NC(=O)c1ccc2ccccc2c1 (some centres undefined) | 95.4% |
| C[C@H](CN1CCC2(CC1)CNc1ccccc12)NC(=O)c1ccc2ccccc2c1 | 34.6% (active) |
| O=C(NCCN1CCC(n2c(=O)[nH]c3cc(I)ccc32)CC1)C1CC1c1ccccc1 (centres undefined) | 16.1% (active) |
